The record followed here is PMC5540273 (PLoS ONE, 2017).

What all share (settings): concentration: 1 μM, replicates: in singlicate; n = 1
The test system of experiment [1] is EPHA1.
Experiment [2] has as its system EPHA2.
Experiment [3] concerns EPHA3.
The test system of experiment [4] is EPHA4.
Experiment [5] deals with EPHA5.
In experiment [6] the test system is EPHA6.
Experiment [7] concerns EPHA7.
The subject of experiment [8] is EPHA8.
Experiment [9] has as its system EPHB1.
In experiment [10] the test system is EPHB2.
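Also: KINOMEscan kinase panel screen.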

Consider `COc1cc2nccc(Nc3cccc(Oc4ccccc4)c3)c2cc1OC.Cl` [GW284543], for which the “%Inh” value in experiment [1] worked out at 10%; in experiment [2], 0%; in experiment [3], 12%; in [4] it was 0%; in experiment [5] it was 0%; in [6] it was 0%. Besides, the “%Inh” value in experiment [7] was found to be 0%; in [8] it was 6%; in experiment [9] it was 11%; in experiment [10], 0%.

In the case of `O=C(Nc1n[nH]c2nc(-c3ccccc3)c(Br)cc12)C1CC1` [SB-708998], the “%Inh” value in experiment [1] is reported as 23%; in experiment [2], 27%; in experiment [3], 0%; in [4], 11%; in [5], 3%; in experiment [6] it was 9%. Also, the “%Inh” value is 0% in [7], 15% in experiment [8], 23% in experiment [9] and 9% in [10].

`CCC(=O)c1c(-c2ccccc2)c2cc(Cl)ccc2c(=O)n1Cc1cc(S(C)(=O)=O)n(CCC(C)(C)O)n1`: the “%Inh” value came out at 0% in experiment [1]; 22% in experiment [2]; 4% in experiment [3]; 17% in experiment [4]; 11% in experiment [5]; 34% in experiment [6]. In addition, the “%Inh” value stood at 10% in experiment [7], 12% in experiment [8], 6% in experiment [9] and 18% in [10].

With `Cc1nn2c(=O)cc(N3CCOCC3)nc2n1Cc1cccc(Cl)c1Cl` [GSK2342769], the “%Inh” value was found to be 10% in experiment [1]; 10% in [2]; 0% in [3]; 21% in [4]; 0% in experiment [5]; 18% in experiment [6]. Moreover, the “%Inh” value is 0% in experiment [7], 6% in experiment [8], 0% in [9] and 0% in experiment [10].

`COc1cc(Nc2nccc(N3CCC(NC(=O)C(C)c4ccc(Cl)cc4)C3)n2)cc(OC)c1OC` (stereo not shown) [GSK1379757]: the “%Inh” value in [1] turned out to be 4%; in [2], 23%; in [3], 0%; in [4] it was 22%; in experiment [5], 0%; in [6] it was 18%. Moreover, the “%Inh” value in [7] is 2%; in experiment [8] it was 14%; in [9], 0%; in [10] it was 0%.

On to `FC(F)(F)c1ccc(-c2ncn(CCCN3CCOCC3)c2-c2ccncc2)cc1` [SB-217780], for which the “%Inh” value in experiment [1] came out at 6%; in [2] it was 5%; in experiment [3], 0%; in experiment [4], 12%; in experiment [5] it was 0%; in experiment [6], 7%. The “%Inh” value in experiment [7], in experiment [8], in [9] and in experiment [10] was 0% each time.

Consider `COc1cc2ncn(-c3cc(OCCCc4ccccc4)c(C(N)=O)s3)c2cc1OC` [GSK205189], for which the “%Inh” value in experiment [1] amounted to 0%; in [2], 0%; in experiment [3], 0%; in experiment [4], 3%; in experiment [5], 1%; in experiment [6], 5%. In addition, the “%Inh” value in experiment [7] was determined as 5%; in [8], 17%; in experiment [9] it was 4%; in experiment [10], 0%.

As for `O=C(Nc1n[nH]c2nc(-c3ccccc3)c(Cl)cc12)C1CC1` [SB-734909], the “%Inh” value is given as 19% in experiment [1]; 24% in experiment [2]; 17% in experiment [3]; 8% in [4]; 0% in experiment [5]; 13% in experiment [6]. The “%Inh” value is given as 17% in [7], 21% in experiment [8], 0% in experiment [9] and 0% in [10].

Take `CCC(=O)c1c(-c2ccccc2)c2cc(Cl)ccc2c(=O)n1Cc1ccc(C(=O)O)cc1`: the “%Inh” value in experiment [1] is 0%; in experiment [2], 0%; in experiment [3], 7%; in experiment [4] it was 7%; in [5], 0%; in experiment [6] it was 6%. The “%Inh” value in [7] is on record as 0%; in [8], 4%; in experiment [9], 9%; in experiment [10], 0%.

For the molecule `COc1cc2ncn(-c3cc(OCc4ccc(S(C)(=O)=O)cc4)c(C(N)=O)s3)c2cc1OC` [GW869979], the “%Inh” value in experiment [1] is listed as 0%; in experiment [2] it was 0%; in experiment [3], 7%; in experiment [4], 0%; in experiment [5] it was 0%; in experiment [6], 0%. Moreover, the “%Inh” value amounted to 22% in experiment [7], 17% in [8], 9% in experiment [9] and 9% in [10].

In the case of `CCCC(=O)Nc1n[nH]c2ncc(-c3cccc4ccccc34)cc12` [SB-642057], the “%Inh” value in experiment [1] stood at 0%; in experiment [2] it was 0%; in experiment [3], 0%; in [4] it was 2%; in experiment [5] it was 0%; in experiment [6], 0%. Moreover, the “%Inh” value amounted to 4% in experiment [7], 1% in experiment [8], 15% in [9] and 19% in [10].

With `Cc1ccc(-c2ccc3c(ccc4sc5c(c43)NC[C@@H](C)N=C5N(C)C)n2)cn1`, the “%Inh” value in experiment [1], in [2], in [3], in experiment [4], in [5] and in [6] was 0% in each case. In addition, the “%Inh” value in experiment [7], in [8], in [9] and in experiment [10] was 0% each time.

As for `Nc1nccc2scc(-c3ccc4c(c3)CCN4C(=O)Cc3ccccc3)c12` [GSK2576924], the “%Inh” value in experiment [1] is 9%; in experiment [2] it was 6%; in experiment [3], 38%; in experiment [4] it was 4%; in [5] it was 0%; in [6], 2%. Besides, the “%Inh” value in [7] turned out to be 4%; in experiment [8], 15%; in experiment [9], 0%; in experiment [10], 14%.

As for `CCc1ccc(-c2ccc3c(c2)-c2nn(C)cc2S(=O)(=O)N3C)cc1`, the “%Inh” value in [1] stood at 4%; in experiment [2], 25%; in experiment [3], 0%; in [4], 0%; in experiment [5], 0%; in experiment [6] it was 0%. Further, the “%Inh” value in [7], in experiment [8], in experiment [9] and in experiment [10] was 0% each time.

As for `COc1cc2nccc(Nc3ccc(OCc4ccc(NC(C)=O)cc4)cc3)c2cc1OC.Cl` [GW440135], the “%Inh” value came out at 19% in [1]; 16% in experiment [2]; 0% in experiment [3]; 13% in experiment [4]; 0% in [5]; 16% in experiment [6]. In addition, the “%Inh” value came to 5% in [7], 5% in [8], 6% in experiment [9] and 0% in experiment [10].

Consider `CCn1c(-c2nonc2N)nc2ccccc21` [SB-693162/GW549034], for which the “%Inh” value turned out to be 0% in experiment [1]; 0% in [2]; 10% in experiment [3]; 0% in [4]; 0% in [5]; 0% in [6]. The “%Inh” value in experiment [7], in [8], in experiment [9] and in [10] was 0% each time.
